This passage reports outcome and Potency results from PubChem BioAssay (Tox21).

Results filed as inconclusive are left out. Calls of active or inactive are those of the source. Unless noted, calls come from the whole dose curve; as a rule, active = well fitted curve in the direction sought with a large enough effect in the repeat runs; inconclusive = weak or mixed curves; inactive = no such curve, though single readings can be large; an effect the other way counts as inactive or inconclusive.

Test [1] is described as follows: qHTS assay to identify small molecule antagonists of the glucocorticoid receptor (GR) signaling pathway - cell viability counter screen (AID 720693; note: nearly all actives have a fitted effect of over 55% in size). (In general: In qHTS, concentration-response curves come from the screen itself.)
Test [2] in a line: qHTS assay for identifying genotoxic compounds that show differential cytotoxicity against isogenic chicken DT40 cell lines with known DNA damage response pathways - Rev3 mutant cell line (AID 743014). Note: nearly all actives have a fitted effect of over 55% in size. Note: potency is the fitted concentration of half-maximal effect.
Test [3] is described as follows: qHTS assay to identify small molecule antagonists of the androgen receptor (AR) signaling pathway - cell viability counter screen (AID 743033; note: nearly all actives have a fitted effect of over 45% in size).
Test [4] in a line: qHTS assay to identify small molecule antagonists of the androgen receptor (AR) signaling pathway using the MDA cell line - cell viability counter screen (AID 743041; note: nearly all actives have a fitted effect of over 45% in size). In a few lines:
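Cells were plated at 3,000 per well and left 5 h. Compounds in DMSO were then pinned in, followed by R1881. After 16 h at 37C, CellTiter-Fluor fluorescence gave viability.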

Test [5] is described as follows: qHTS assay to identify small molecule antagonists of the thyroid receptor (TR) signaling pathway - cell viability counter screen (AID 743064). Note: nearly all actives have a fitted effect of over 50% in size. In a few lines:
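GH3.TRE-Luc cells, 4 h pre-plating; cpd + T3 1 nM final; 37 °C 23.5 h; CellTiter-Fluor 30 min; fluorescence read.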

Test [6] in a line: qHTS assay for identifying genotoxic compounds that show differential cytotoxicity against isogenic chicken DT40 cell lines with known DNA damage response pathways - Rad54/Ku70 mutant cell line (AID 743015). Note: nearly all actives have a fitted effect of over 60% in size. Note: potency is the fitted concentration of half-maximal effect.
For test [7], the target named is Androgen receptor (Homo sapiens) (UniProt P10275). Put plainly: qHTS assay to identify small molecule antagonists of the androgen receptor (AR) signaling pathway (AID 743035; active = well fitted inhibition curve with a large enough effect in the signal ratio in the repeat runs, not every such curve was filed as active; the % refers to the signal ratio; note: potency is the fitted concentration of half-maximal effect). The method, boiled down:
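Cell line: GeneBLAzer AR-UAS-bla GripTite (HEK293). Stimulus: R1881 added after compound. Exposure: 16 h, 37C, 5% CO2. Readout: LiveBLAzer B/G FRET fluorescence after 2 h at room temperature.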

Test [8] has the same target. Briefly: qHTS assay to identify small molecule agonists of the androgen receptor (AR) signaling pathway (AID 743036; active = well fitted activation curve with a large enough effect in the signal ratio in the repeat runs, with a control signal flat, not every such curve was filed as active; the % refers to the signal ratio). In a few lines: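 AR-bla HEK293 cells, 2,000/well; 4 h preincubation 37C/5% CO2; compound (DMSO) 16 h at 37C; LiveBLAzer B/G FRET substrate 2 h RT; fluorescence intensity read-out.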
Test [9] shares this target. Put plainly: qHTS assay to identify small molecule agonists of the androgen receptor (AR) signaling pathway using the MDA cell line (AID 743040; note: nearly all actives have a fitted effect of over 20% in size; note: potency is the fitted concentration of half-maximal effect). In a few lines: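 Cells plated, 5 h at 37C/0% CO2; compound or DMSO pinned; 16 h at 37C; ONE-Glo added; luminescence measured after 30 min at room temperature. Reporter line: MDA-kb2 with MMTV-luciferase responsive to AR and GR.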

The nature of test [10]: qHTS assay for identifying genotoxic compounds that show differential cytotoxicity against isogenic chicken DT40 cell lines with known DNA damage response pathways - wild type cell line (AID 743012). Note: nearly all actives have a fitted effect of over 60% in size. The method, boiled down: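 Quantitative HTS on parental DT40 cells: 40 h compound treatment at 37 C/5% CO2, with viability then determined by CellTiter-Glo luminescence. Values serve as the DNA repair-proficient reference for differential cytotoxicity.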

Sequence of Androgen receptor (Homo sapiens) (P10275 whole entry, looked up): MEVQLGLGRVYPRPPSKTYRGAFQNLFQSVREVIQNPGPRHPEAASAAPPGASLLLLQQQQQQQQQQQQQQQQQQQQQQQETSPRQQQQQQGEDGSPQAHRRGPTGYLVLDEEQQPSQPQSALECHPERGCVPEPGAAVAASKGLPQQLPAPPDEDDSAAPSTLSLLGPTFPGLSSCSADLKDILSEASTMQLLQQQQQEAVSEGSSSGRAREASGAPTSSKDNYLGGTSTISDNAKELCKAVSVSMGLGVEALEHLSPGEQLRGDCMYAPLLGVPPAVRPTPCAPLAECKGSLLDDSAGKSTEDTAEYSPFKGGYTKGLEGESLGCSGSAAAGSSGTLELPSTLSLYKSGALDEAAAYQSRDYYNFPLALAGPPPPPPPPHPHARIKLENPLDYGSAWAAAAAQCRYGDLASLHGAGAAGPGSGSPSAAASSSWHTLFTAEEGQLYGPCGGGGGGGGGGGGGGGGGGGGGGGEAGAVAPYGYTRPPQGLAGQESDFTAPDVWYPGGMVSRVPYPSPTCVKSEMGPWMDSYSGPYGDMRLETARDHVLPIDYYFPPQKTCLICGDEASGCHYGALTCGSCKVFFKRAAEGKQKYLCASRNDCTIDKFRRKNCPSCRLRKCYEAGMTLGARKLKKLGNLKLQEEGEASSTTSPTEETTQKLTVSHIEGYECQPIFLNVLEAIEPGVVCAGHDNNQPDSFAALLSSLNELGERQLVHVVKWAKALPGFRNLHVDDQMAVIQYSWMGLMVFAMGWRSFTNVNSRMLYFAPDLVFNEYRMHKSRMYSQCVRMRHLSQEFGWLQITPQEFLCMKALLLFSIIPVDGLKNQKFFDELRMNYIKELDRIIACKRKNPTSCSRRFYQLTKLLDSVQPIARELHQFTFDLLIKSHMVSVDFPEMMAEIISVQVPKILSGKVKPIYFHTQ

As for `CCCCCCCCN1CCCC1=O`, the call in test [1] and in [3] was inactive. The Potency entry in test [2], in test [4] and in test [5] was “inactive” in each case.

As to `c1ccc(CCc2ccccc2)cc1`, the compound was classed as inactive in test [1] and in [3]. Moreover, the Potency result in test [6], in test [4] and in test [5] was “inactive” each time.

With `CCCCCCCCCCCCCCC(=O)O`, the outcome in test [1] and in test [3] was inactive. For the same compound, the Potency result in [4] and in test [5] was “inactive” throughout.

Take `CC(C)(C)c1ccc(-c2ccc(C(C)(C)C)cc2)cc1`: the compound was classed as inactive in test [1] and in test [8]. Further, the Potency result in test [6], in test [7], in test [9], in test [4] and in [5] was “inactive” in each case.

As to `CN1CCC(=C2c3ccccc3CCc3cccnc32)CC1`, the outcome in test [1] and in test [3] was inactive. The Potency result in test [6] and in test [4] was “inactive” each time.

Consider `c1coc(CNc2ncnc3nc[nH]c23)c1`, for which the result in [1] and in [3] was inactive. For the same compound, the Potency in [6] was 54.5 µM (active). Also, the Potency result in test [4] and in [5] was “inactive” in each case.

Regarding `COc1cc2c(cc1OC)-c1cc3ccc(OC)c(OC)c3c[n+]1CC2`, the compound was classed as inactive in test [1] and in test [3]. In test [2], the Potency is 49 µM (active). Besides, the Potency entry in test [5] was “inactive”.

As for `CC(C)(C)C(=O)Oc1ccc(S(=O)(=O)Nc2ccccc2C(=O)NCC(=O)O)cc1`, the compound was classed as inactive in [1] and in [3]. The Potency result in test [6], in test [4] and in test [5] was “inactive” throughout.

Regarding `O=[N+]([O-])c1ccc(/C=N\O)o1`, the compound was called inactive in test [1] and in test [3]. For the same compound, the Potency result in test [4] and in [5] was “inactive” each time.

Take `CCOC(=O)COc1cc(-n2ncc(C(F)(F)F)c(C)c2=O)c(F)cc1Cl`: the outcome in test [1], in [3] and in test [8] was inactive. The Potency result in test [2], in test [7], in test [9], in [4] and in [5] was “inactive” in each case.

On to `CCCC[N+](C)(CCCC)CCCC`, for which the compound was called inactive in [1] and in test [3]. The Potency result in test [2], in test [4] and in test [5] was “inactive” each time.

As to `Cc1ncc(COP(=O)(O)O)c(C=O)c1O`, the result in test [1] and in test [3] was inactive. The Potency result in test [6], in [4] and in test [5] was “inactive” in each case.

As for `C=CC(=O)OCCCl`, the compound was classed as inactive in test [1] and in test [3]. Also, the Potency result in test [4] and in test [5] was “inactive” throughout.

On to `CCCCOC(=O)CCC(C)=O`, for which the outcome in test [1] and in test [3] was inactive. Moreover, the Potency in test [2] is 68.6 µM (active). Also, the Potency result in test [4] and in [5] was “inactive” each time.

With `CCOC(=O)C1=NOC(c2ccccc2)(c2ccccc2)C1`, the compound was called inactive in test [1] and in test [3]. In addition, the Potency in test [2] was 68.6 µM (active). In addition, the Potency entry in [4] and in test [5] was “inactive” in each case.

On to `c1ccc2sc(SN3CCOCC3)nc2c1`, for which the outcome in [1] and in test [3] was inactive. The Potency entry in [2], in [4] and in test [5] was “inactive” in each case.

As to `O=C(O)c1cn(C2CC2)c2cc(N3CCNCC3)c(F)cc2c1=O`, the compound was called inactive in test [1] and in test [3]. Moreover, the Potency result in [4] and in [5] was “inactive” each time.

Regarding `C[N+](C)(CCOc1ccccc1)Cc1cccs1`, the call in test [1] and in [3] was inactive. Also, the Potency entry in [6], in [9], in test [4] and in test [5] was “inactive” each time.

In the case of `C=C[Si](OC(C)=O)(OC(C)=O)OC(C)=O`, the compound was classed as inactive in [1], in test [3] and in test [8]. Besides, the Potency in test [2] was 61.1 µM (active). For the same compound, the Potency result in [7], in [9], in test [4] and in test [5] was “inactive” in each case.

In the case of `NC(N)=NCCN1CCCCCCC1`, the call in test [1] and in test [3] was inactive. Further, the Potency entry in [4] and in [5] was “inactive” throughout.

For the compound `NC(=O)N[C@@H](CCC(=O)O)C(=O)O`, the Potency entry in [10], in test [2], in test [6], in [4] and in [5] was “inactive” throughout. For the same compound, in test [3], the compound was classed as inactive.

Consider `COc1cc(C)nc(-n2nc(C)cc2OC)n1`, for which the call in [1] and in [3] was inactive. Besides, the Potency entry in test [4] and in [5] was “inactive” throughout.

Turning to `O=C1c2ccccc2C(=O)c2cc(O)ccc21`, the Potency entry in test [10], in test [4] and in test [5] was “inactive” each time. Also, the result in [3] was inactive.

With `COc1cc(C(=O)OC(COCCC(C)C)CN2CCOCC2)cc(OC)c1OC` (stereo not drawn), in [1], the compound was classed as inactive. Further, the Potency result in test [2], in test [4] and in test [5] was “inactive” each time.

With `C=C(C)C(=O)OCCOCCOCCOCCOC(=O)C(=C)C`, the call in test [1] and in [3] was inactive. The Potency result in [2], in test [4] and in [5] was “inactive” in each case.

`CC(C)CC(C)(N)C#N` (stereo not drawn): the Potency entry in test [10], in [2], in [6], in test [4] and in test [5] was “inactive” throughout. Besides, the compound was called inactive in test [3].

Take `C[C@@H]1C[C@H]2[C@@H]3C[C@H](F)C4=CC(=O)C(Cl)=C[C@]4(C)[C@@]3(F)[C@@H](O)C[C@]2(C)[C@@]1(O)C(=O)CO`: the compound was classed as inactive in [1] and in [3]. The Potency is 29.8 µM (active) in test [6], 3.38 µM (active) in [7] and 0.006 µM (active) in test [9]. In addition, the Potency result in test [4] and in test [5] was “inactive” each time.

As to `CCOC(=O)c1cnc2c(cnn2CC)c1NN=C(C)C`, the call in test [1] and in test [3] was inactive. Further, the Potency entry in test [4] and in test [5] was “inactive” throughout.

As to `CCCc1ncc(C[n+]2ccccc2C)c(N)n1`, the outcome in [1] and in [3] was inactive. The Potency result in test [2], in test [6], in test [4] and in test [5] was “inactive” throughout.

On to `CC(C)=CCC/C(C)=C/C#N`, for which the compound was classed as inactive in test [1] and in [3]. Further, the Potency entry in [4] and in test [5] was “inactive” in each case.

`CCOC(=O)CCC(=O)OCC`: the outcome in test [1] and in test [3] was inactive. Further, the Potency result in test [4] is “inactive”.

As for `CCC(=O)OCc1ccccc1`, the Potency result in test [2], in [6], in test [4] and in test [5] was “inactive” in each case. Moreover, the call in [3] was inactive.

Turning to `CC1=NN(c2cccc(S(=O)(=O)O)c2)C(=O)C1`, the Potency entry in test [10], in test [2], in test [6], in [7], in test [9] and in test [4] was “inactive” in each case. Also, the Potency result in test [5] is “inactive”. The result in [3] and in test [8] was inactive.

On to `CCC(C)(CN(C)C)OC(=O)c1ccccc1` (stereo not drawn), for which the compound was classed as inactive in test [1] and in [3]. In addition, the Potency entry in test [4] and in [5] was “inactive” each time.

As to `COc1cc(-c2ccc(=O)[nH]n2)ccc1OC(F)F`, the Potency entry in test [10], in test [6], in test [4] and in test [5] was “inactive” each time. For the same compound, the call in test [3] was inactive.

As to `CCOC(=O)OC(C)OC1=C(C(=O)Nc2ccccn2)N(C)S(=O)(=O)c2ccccc21` (stereo not drawn), the outcome in [1] and in [3] was inactive. Also, in test [6], the Potency is 0.944 µM (active). Moreover, the Potency result in [4] and in [5] was “inactive” each time.
